Screens deposited in PubChem BioAssay by DiRusso Lab, Biochemistry Department, University of Nebraska.
Shown is part of a subset that was picked to be rich in hits.
Algae TAG accum – inducers of triacylglycerol accumulation in Chlamydomonas reinhardtii algae | AID 1159537 | Chlamydomonas reinhardtii TAG, Nile Red fluorescence, 72 h | calls only at 10 µM (by protocol) | 44,000 compounds, 0.84% hits; call rule not given here;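 note: hits raise Nile Red signal meaning more stored TAG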
Active calls of the source: *; i = inactive; + = active, no number.

SMILES	Algae TAG accum
Cc1ccc(NC(=O)c2ccc(-c3ccc(Cl)cc3)o2)c([N+](=O)[O-])c1	i
CCN1CCN(C(=O)c2ccc(C(C)(C)C)cc2)CC1	+
Cc1ccc(OCCCCN2CCOCC2)c(C)c1	i
COc1ccc(Br)cc1CN1CCCC(O)C1 (stereo not drawn)	i
COc1ccc(CN2CCc3cc(OC)c(OC)cc3C2)cc1Br	i
C=C(C)CN(CC)C(=O)C1CCN(Cc2ccc(Cl)cc2)CC1	+
Cn1c(SCC(=O)NCc2ccccc2)nnc1-c1ccc(NC(=O)c2ccccc2F)cc1	i
N#C/C(=C\c1ccc(Cl)cc1)c1nc(C2CC2)cs1	i
CC(=O)N1CCN(C2CCCCCC2)CC1	i
O=C(Nc1ccc2c(c1)OCO2)c1ccc2c(c1)OCO2	i
Cc1ccc(CNC(=O)C(=O)NCc2ccccc2Cl)cc1	i
COc1cc(CNc2ccc3[nH]ncc3c2)c([N+](=O)[O-])cc1OC	i
Cc1cccc(N2CCN(C(=O)C3CCN(CC(C)C)CC3)CC2)c1C	i
CC(CCc1ccc(O)cc1)NC1C2CC3CC(C2)CC1C3 (stereo not drawn)	+
Clc1cc(Br)ccc1OCCOCCN1CCOCC1	+
O=C(O)C(CO)c1ccccc1 (stereo not drawn)	i
COc1cc(Br)c(/C=C(\C#N)c2nn(-c3ccccc3)c(N)c2C#N)cc1OC	i
COc1ccc(CN2CCN(Cc3ccc(OC)c(OC)c3)CC2)cc1	i
COc1ccc(C(=O)Nc2ccc(Cl)cc2F)c(OC)c1	i
NC(=O)CN(CCc1ccccc1)S(=O)(=O)c1cc(Cl)ccc1Cl	i
CS(=O)(=O)N(Cc1ccccc1Cl)c1ccc(C(=O)Nc2cccnc2)cc1	i
CCc1ccc(CN2CCC(C(=O)N(CC)Cc3ccccc3)CC2)cc1	+
CC(C)(C)c1ccc(OCC(O)CN)cc1 (stereo not drawn)	i
Cc1ccc(C(=O)Nc2ccc(I)cc2C)cc1C	i
CC(C)c1ccc(NC(=O)c2ccc3c(c2)OCCO3)cc1	i
SMILES	Algae TAG accum
COc1ccccc1N1CCN(CC(O)COCc2ccc(Cl)cc2)CC1 (stereo not drawn)	i
CC(C)Oc1ccc(C(=O)Nc2ccccc2C(N)=O)cc1	i
O=C(Nc1cnc2ccccn2c1=O)c1cccs1	i
COc1ccc(/C=C(/NC(=O)c2cccs2)C(=O)Nc2ccccc2C)cc1OC	i
COc1cc(C(c2ccc(C)o2)c2ccc(C)o2)c([N+](=O)[O-])cc1OC	i
O=Cc1cn(CCC(=O)O)c2ccccc12	i
O=C(c1cc(F)c(F)cc1Cl)N1CCN(c2ccc([N+](=O)[O-])c(NC3CC3)c2)CC1	i
Cc1ccc(NC(=O)CSc2nnc(-c3ccc(Cl)cc3Cl)n2N)c(C)c1	+
CCS(=O)(=O)N1CCN(C2CCCCCCC2)CC1	+
COc1ccccc1N1CCN(C2CCN(C3CCC(c4ccccc4)CC3)CC2)CC1 (stereo not drawn)	i
CN1CCCN(Cc2ccc([N+](=O)[O-])o2)CC1	+
CC1CN(CC(O)COc2ccc(Cl)cc2Cl)CC(C)O1 (stereo not drawn)	i
COc1cc2c(cc1OC)CN(Cc1ccc(N(C)C)cc1)CC2	i
CCN(CC)C(=O)C1CCCN(Cc2ccc(Cl)cc2)C1 (stereo not drawn)	i
Clc1ccc(CN2CCC(N3CCCCCC3)CC2)cc1	i
CN(C)CCCOc1ccc(Cl)cc1Br	i
Cc1cc(C)c(OCCCN2CCCC2)c(C)c1	i
Cc1cc(C)c(NC(=O)COc2ccccc2C)c(Cl)c1	i
O=[N+]([O-])c1ccccc1S(=O)(=O)N1CCN(C2CCN(Cc3ccccc3)CC2)CC1	+
CC(=O)Nc1ccc(NC=C(C#N)c2nc(-c3ccc([N+](=O)[O-])cc3)cs2)cc1	i
C/C(=C\c1ccccc1)CN(C)CCN(C)C	+
CS(=O)(=O)N(CC(=O)N1CCN(c2ccccc2F)CC1)c1ccc(Cl)c(Cl)c1	i
Cc1cc2nc(-c3ccc(Cl)c(NC(=O)c4ccccc4[N+](=O)[O-])c3)oc2cc1C	i
O=C(NC1CCCCCC1)c1ccc([N+](=O)[O-])cc1	i
O=C(Nc1ccccc1C(=O)NCCCCO)c1ccc(Br)cc1	i
SMILES	Algae TAG accum
Clc1ccc(Cl)c(OCCCCN2CCNCC2)c1	+
CCOc1ccc(Nc2cc(C)nc(N3CCOCC3)n2)cc1	i
CN1CCN(CCCOc2ccc(C(=O)c3ccccc3)cc2)CC1	i
O=S(=O)(c1ccc(Cl)cc1)n1cccn1	i
CC1Oc2ccccc2OC1C(=O)N1CCOCC1 (stereo not drawn)	i
Cc1ccc(NC(=O)CN(c2ccc(Cl)cc2)S(C)(=O)=O)cc1	i
C=CCNCCOc1c(Cl)cc(C)cc1Br	i
Cc1c(Cl)cccc1NS(=O)(=O)c1ccc(NS(C)(=O)=O)cc1	i
COc1ccccc1C(=O)Nc1ccc(Cl)cc1[N+](=O)[O-]	i
CC(C)c1ccc(N2CC(C(=O)Nc3ccccc3F)CC2=O)cc1 (stereo not drawn)	i
CC(=O)Nc1ccc(NC(=O)c2cc(Br)ccc2Cl)cc1	i
Cc1cc(C)c(C(=O)Cc2ccccc2)c(=O)[nH]1	i
CC(C)NC(=O)c1ccccc1NC(=O)c1ccc(Br)cc1	+
Cc1ccc(NS(=O)(=O)c2ccc([N+](=O)[O-])cc2)cc1	i
O=C(CSc1nc2ccccc2s1)Nc1ccccc1Br	i
O=C(CSc1nnc(-c2cccnc2)n1-c1ccccc1)c1cccc([N+](=O)[O-])c1	i
CC1(C)Oc2ccc(NC(=O)c3ccc(C(=O)c4ccccc4)cc3)cc2O1	+
Cc1ccc(NC(=O)C2CCCC2)c(C)c1	i
O=C(NCCc1ccc(Cl)cc1)C(=O)Nc1nccs1	+
O=C(C1CCN(CC2CCCCC2)CC1)N1CCN(c2ccccc2F)CC1	+
CC1(C)N/C(=C\C(=O)c2ccccc2)N(O)C1(C)C	i
CCCNC1=C(N(C(C)=O)c2cccc(F)c2)C(=O)c2ccccc2C1=O	i
C=CCc1ccc(OCCCOc2ccccc2C=O)c(OC)c1	i
Nn1c(SCC(=O)Nc2ccccc2F)nnc1-c1ccc(Cl)cc1Cl	i
COc1cc(NC(=O)C(c2ccccc2)c2ccccc2)ccc1NC(=O)c1ccco1	i
SMILES	Algae TAG accum
CCC(C)c1ccccc1OCCCN1CCOCC1 (stereo not drawn)	+
COc1cc([N+](=O)[O-])ccc1NC(=O)COc1ccc(C)cc1Br	i
COc1ccc(OCC(=O)Nc2cc(Cl)ccc2O)cc1	i
CCN(CC)S(=O)(=O)c1cc(C(=O)Nc2ccc(Cl)cn2)ccc1OC	i
CN1CCCN(Cc2cccc(Br)c2)CC1	i
CCCCc1nc(SCC(=O)NCc2ccccc2)n[nH]1	i
O=C(CN(c1ccccc1)S(=O)(=O)c1ccccc1[N+](=O)[O-])NC1CC2CCC1C2 (stereo not drawn)	i
CN1CCN(CCCOc2ccc(Br)cc2)CC1	+
CCN1CCN(CC2CCCCC2)CC1	i
CCOc1ccc2nc(SC(CC)C(=O)Nc3nnc(C)s3)sc2c1 (stereo not drawn)	i
CCOc1ccc2nc(Nc3nc(C)c(C)c(=O)[nH]3)nc(C)c2c1	i
COc1cc(C=O)cc(I)c1OCc1cccc(C(=O)O)c1	i
Cc1ccc(-c2nc3ncccc3o2)cc1NC(=O)c1ccccc1C	i
CC(C(=O)NC1CCCCCC1)N(c1ccccc1)S(C)(=O)=O (stereo not drawn)	i
c1ccc(N2CCN(c3ncnc4sc5c(c34)CCC5)CC2)cc1	i
COc1ccc(C(=O)Nc2ccc(C(C)C)cc2)cc1[N+](=O)[O-]	i
Cc1cc(Cl)ccc1OCC(O)CN1CCN(C)CC1 (stereo not drawn)	+
